Test results reported in PMC12136788.
Residue numbers refer to the chain shown, from its start. Whole data set: some 24,000 sequences, median “enrichment r” near 0.99, cut for the highest 2% near 3.7. The entries come from a sample that favours the highest values as a whole.

T1: UNK ZnF1-3 (human, UniProt Q9C0B0 31-174)
T1 sequence: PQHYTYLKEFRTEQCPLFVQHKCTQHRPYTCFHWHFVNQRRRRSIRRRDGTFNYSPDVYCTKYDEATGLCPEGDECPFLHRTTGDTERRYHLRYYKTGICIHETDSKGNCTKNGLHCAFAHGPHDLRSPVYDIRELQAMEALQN

B1: chr7:7679991:7679992:-_ENSG00000106399_ENST00000396682|hu_hu|hu_hu_hu_mus_False|18_48 (ssRNA)
RNA: GGGAGUUCUACAGUCCGACGAUCUGGGAUGAAUCUUUUCCAGCUUCCCCACGAAGCACACGGGCCGGUCGAUAUACUGUGGUAACAUGCCGGCGUUGACGCGCGCUUUGGGGAGCUCCAUCAUGUCCUCCAUGAUUCUGCCGCCAACAGAGGAUUGAGCAUCA
B2: chr1:163117127:163117128:-_ENSG00000143248_ENST00000313961|hu_mus|hu_hu_hu_mus_False|38_78 (ssRNA)
RNA: GGGAGUUCUACAGUCCGACGAUCUGCUACAAAGGAUGUAACUCAACUCACAGGGCAUGAUUUCAUAGCCUGACCAGAUGACUACUUGAUUAGCUCCUGAUAAAACUCAGAGCGCACAAAGCGGGGCAGAGAAUCCUUCUCCAUCAACAGAGGAUUGAGCAUCA
B3: chr16:45382771:45382772:-_ENSMUSG00000022661_ENSMUST00000163230|mus_mus|mus_mus_mus_hu_True|8_108 (ssRNA)
RNA: GGGAGUUCUACAGUCCGACGAUCCUGAGUGUUAUUGUAAGACAAAUGGACAGGGAGGGCAUGCUUCUCAAAAAAUGUGAGCUAUUGUCUAAGACUAACAAUAUUUAUCUAGCUAUAAAAAUAAGUUUUAAAUGGACGUUAAGACAACAGAGGAUUGAGCAUCA
B4: chr16:45382771:45382772:-_ENSMUSG00000022661_ENSMUST00000163230|mus_mus|mus_mus_mus_hu_True|8_48 (ssRNA)
RNA: B3 RNA with A27G, G30C, U31A, A33G, G36A, U87A
B5: chr16:45382771:45382772:-_ENSMUSG00000022661_ENSMUST00000163230|mus_mus|mus_mus_mus_hu_True|8_8 (ssRNA)
RNA: B3 RNA with A27G, G30C, U31A, A33G, G36A
B6: chr16:45382771:45382772:-_ENSMUSG00000022661_ENSMUST00000163230|mus_mus|mus_mus_mus_hu_True|8_38 (ssRNA)
RNA: B3 RNA with A27G, G30C, U31A, A33G, G36A, U105G, A106C
B7: chr14:62207507:62207508:+_ENSG00000100644_ENST00000337138|hu_mus|FALSE|FALSE (ssRNA)
RNA: GGGAGUUCUACAGUCCGACGAUCUGACAACUGAUCAAAGGAACGUAACUGGAAAUCAUCAUCCAUUGGGAUAUAGGGAGCCAGCAUCUCCAAAUCUAAAUCAGUGUCCUGAGUUGAAAAUGGAUUCUUUGCCUCUGUGUCUUCCAACAGAGGAUUGAGCAUCA
B8: chr9:95013113:95013114:-_ENSG00000196305_ENST00000443024|hu_hu|hu_hu_hu_mus_False|28_58 (ssRNA)
RNA: GGGAGUUCUACAGUCCGACGAUCCUCAGUCAGAAAGGGCGUGUAAGGGGCCAUCAGUCUGCACAGAGAAAGCAGGACACUAAACAAUGUCUCCAGAGCCAUGACACAAUCCUCCAUCCCACUCUCACCCUUUAACCUCCUCCUCAACAGAGGAUUGAGCAUCA
B9: chr9:14812383:14812384:-_ENSMUSG00000031934_ENSMUST00000164273|mus_mus|FALSE|FALSE (ssRNA)
RNA: GGGAGUUCUACAGUCCGACGAUCAUAGCUCAAGUAGAUACAUGCCAACAGUAUAACCACAAAUGUCACCAGCCGGCAGCUAAUGUAUUUCAUGAUUAAAUGACUAGAGUUCUUUUUUGUCUUCAAGUACUGCUCCACGAUUGGCAACAGAGGAUUGAGCAUCA
B10: chr5:128448638:128448639:+_ENSG00000066583_ENST00000173527|hu_mus|hu_hu_hu_mus_False|48_58 (ssRNA)
RNA: GGGAGUUCUACAGUCCGACGAUCGGCACUCGCCUUAAUUAGGUUCUGAAUUUCCUUGAACUUCGGGUGGUCUUUGUCAGCUACCAGCUGAAGCAGAACAGCCUCACUAGUGGUCACGAUGAUCCCAGUGCGGGCAAGACGCUCCAACAGAGGAUUGAGCAUCA
B11: chr10:121347744:121347745:-_ENSG00000151923_ENST00000436547|hu_mus|FALSE|FALSE (ssRNA)
RNA: GGGAGUUCUACAGUCCGACGAUCCGAUCUGACUGAAUAACUGAAGAAUAAGGACUUCUGUCACAUCUCUGGAGAGGUUACCUACGUAUAGAGUCCGGGGCUGUCCGUCGUCUUCCAUCAUGGUGGGUGCGACGGAGUGAUCCCCAACAGAGGAUUGAGCAUCA
B12: 89385701_89385821_685_3pUTR_ENSMUSG00000031652_ENSMUST00000034074|mouse|control|control (ssRNA)
RNA: GGGAGUUCUACAGUCCGACGAUCUCUGCGUGGGCUUCAACAAACUGUCUGAAUUCCCGUUUGAUUUCCGACUCUCUCUGAUUACUGGGGAGGUUCUCGUUGCUCUCAAAGAGCUUCACAAACUGCUGAAUGUGACUCCUGGCCCAACAGAGGAUUGAGCAUCA
B13: chr19:16212804:16212805:+_ENSG00000167460_ENST00000300933|hu_mus|hu_hu_hu_mus_False|8_88 (ssRNA)
RNA: GGGAGUUCUACAGUCCGACGAUCAACAAUUCUGGAGUGAAGGAAAGCAUCAAGGAUGAACAGCAUUAAAGCUCAGUCAGAAGGCACAUGGGCAACAAUGAUCACCCCAGCAUUCUCGCUUGGAAUGUGCUUGAGAAAUCUGUUCAACAGAGGAUUGAGCAUCA
B14: chr1:130171486:130171487:+_ENSMUSG00000026353_ENSMUST00000027592|perfect_dup|motif|central (ssRNA)
RNA: GGGAGUUCUACAGUCCGACGAUCUGACGAUGUUACUCUCACUGAAGUCUGUGUGGGAGGCGGAUUACUAAACAAGAAAUUGCGGAUUAAUCUCCAGAUGGCAAGGAAUGGAUAAAGCACUGUUCCCAACAAGGUCCAAAUGUCCAACAGAGGAUUGAGCAUCA
B15: chr12:16048344:16048345:+_ENSG00000023734_ENST00000419869|hu_hu|hu_hu_hu_mus_True|8_8 (ssRNA)
RNA: GGGAGUUCUACAGUCCGACGAUCAGAUCGUCCAUAAGUAAUAACCAAAAUCUCUCCUUCAGGAAUAUACUCCAUGCUGCUAACAGACAUAUUAAAAUUCAGAGAUUUCACUUCUGUCAUUGUGGCAUGAUCCCAAAGCCGAACCAACAGAGGAUUGAGCAUCA
B16: chr1:130171486:130171487:+_ENSMUSG00000026353_ENSMUST00000027592|perfect_dup|motif|central (ssRNA)
RNA: GGGAGUUCUACAGUCCGACGAUCUGUGGAUGUGGCUCUUGCUGAAGUCUGUGCAGGAGGAGGAUUGCUAAAUAAAAAAUUGCGGAUUAAUCUCCAUAUGGCCAGGAAUGGAUAAAGCACCGUCCCCAGUAAUGUCCAAAUGUCCAACAGAGGAUUGAGCAUCA
B17: chr1:130171486:130171487:+_ENSMUSG00000026353_ENSMUST00000027592|perfect_dup|FALSE|FALSE (ssRNA)
RNA: B16 RNA with G83U, G84A
B18: chr1:130171486:130171487:+_ENSMUSG00000026353_ENSMUST00000027592|perfect_dup|FALSE|FALSE (ssRNA)
RNA: B14 RNA with G83U, G84A
B19: chrX:102931482:102931483:-_ENSG00000123562_ENST00000441076|hu_hu|FALSE|FALSE (ssRNA)
RNA: GGGAGUUCUACAGUCCGACGAUCAAUUGCAUCUACAUUUUUCUUGGCAGGGAGUUGAAACAGCUGCUUCUGCCUGGUAACUAAGUCCCAGUCCUCAACAAGCCAUGGUUUUAAUUCUUCAGGAAUCUUCACUUUAACCUCCAUCAACAGAGGAUUGAGCAUCA
B20: chr4:131761308:131761309:-_ENSMUSG00000040025_ENSMUST00000102570|mus_mus|motif|central (ssRNA)
RNA: GGGAGUUCUACAGUCCGACGAUCGCUGACUGUCCAUCAAUCAUGGCUCCACCUAAGGAGCUGGGUGCAUAAGCGUAAUUGCGGCGGUAUCCAGAGCUUUGAGUAGACUGUCCCUGAGAACUGUUAUUUCCCCAUGCUGAGAAGCAACAGAGGAUUGAGCAUCA
B21: chr17:15081082:15081083:+_ENSMUSG00000050088_ENSMUST00000052691|mus_mus|motif|central (ssRNA)
RNA: GGGAGUUCUACAGUCCGACGAUCUGCUCCAGCAUAUUCAAGGGAUCAGAAGAGAAUUUCAAGCACCAGUUUCAAAAUGCGGAUCAAUAUCGUCCAGAGAACUGAUUCCUCCUCUUGGGCUGCCUCUUCUGGAGCGUAAGCCUGCAACAGAGGAUUGAGCAUCA
B22: chr14:14948730:14948731:-_ENSMUSG00000021737_ENSMUST00000022256|mus_mus|FALSE|FALSE (ssRNA)
RNA: GGGAGUUCUACAGUCCGACGAUCAAAAACUGAAUAACGGCAUUCAUAGAGAGAAAACAGAUACUGCCGAACUGCUGGAAGACUGUGCAACACUUCAAGGAUCUCUGCCCCUUUAAUGACCUUUUCCCUGAGGUCCGGCCUUUCCAACAGAGGAUUGAGCAUCA

These binders were tested against T1, UNK ZnF1-3 (assay: nsRBNS (natural sequence RNA bind-n-seq); RBNS binding buffer (assumed for nsRBNS): 25 mM Tris pH 7.5, 150 mM KCl, 3 mM MgCl2, 0.01% Triton X-100, 500 ug/ml BSA, 20 U/ml SUPERase-In, 4 C; UNK is unkempt and MSI1 is Musashi-1; names of the RNAs are library labels; protein concentration not given here; high values mean tight binding).

| Binder | binding signal [enrichment R] |
| --- | --- |
| B1 | 0.554 |
| B2 | 0.974 |
| B3 | 3.42 |
| B4 | 5.59 |
| B5 | 3.98 |
| B6 | 3.88 |
| B7 | 1.17 |
| B8 | 1.38 |
| B9 | 0.953 |
| B10 | 0.822 |
| B11 | 0.644 |
| B12 | 0.876 |
| B13 | 1.57 |
| B14 | 3.3 |
| B15 | 1.38 |
| B16 | 3.3 |
| B17 | 4.56 |
| B18 | 4.56 |
| B19 | 1.04 |
| B20 | 1.17 |
| B21 | 1.62 |
| B22 | 1.41 |
